This is a sample that favours compounds with a hit; in the whole collection about 19% have one here.
IL-1B inflam inh: inhibitors of inflammasome signaling (IL-1 beta secretion); activity change, % at 57.5 µM; THP-1 LPS/ATP IL-1B secretion, AlphaLISA, 16 h; stronger effect = lower value; 360,000 tested, 4.7% active; AID 743279; in the data active means activity change below about -50%; inconclusive means mostly about -30% to -49%; further: on the % scale 0 is the no-effect control and ±100 the full control effect
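Secreted IL-1B measured by AlphaLISA bead assay after 16 h compound exposure of THP-1 cells; compounds (final up to 57.5 uM) added 1 h before LPS (250 ng/mL) and ATP (1.25 mM) stimulation; lower signal means less secretion.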
TGFb SMAD3 inh: blocks TGF-b signaling | HepG2 CAGA-GFP TGF-b/SMAD3 reporter, GFP fluorescence, 18 h; TGF-beta stimulated, 500 pg/mL final | AID 588855 | 410,000 tested, 1.2% active | Potency, µM (titrated, usually from 46.1 µM), without a hit: top-dose activity, negative = inhibition, actives largely listed as inhibitors; further: potency means the concentration at half of the fitted maximal effect; on the % scale 0 is the no-effect control and ±100 the full control effect; nearly all actives have a fitted effect of over 65% in size
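Read-out: total well GFP (ex488/em500-530) summed from mean per-cell fluorescence. Cells: HEPG2 CAGA-GFP, 1% FBS DMEM, 18 h at 37 degrees C with 500 pg/mL final TGF-beta. Unstimulated wells served as the full-inhibition control; stimulated DMSO wells = 0%.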
TDP1 cell CPT: growth inhibition of DT40 Tdp1-/-;hTDP1 cells with camptothecin (screen for TDP1 inhibitors); chicken DT40 Tdp1-/-;hTDP1 cells + 20 nM CPT, ATP luminescence, 48 h; Potency, µM (highest dose often 46.2 µM), for the others: at the top dose activity change, negative = growth inhibition, most hits filed as inhibitors; 420,000 tested, 12% active; further: potency means the concentration at half of the fitted maximal effect; on the % scale 0 is the no-effect control and ±100 the full control effect; nearly all actives have a fitted effect of over 55% in size
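Cell growth measured by CellTiter-Glo luminescence after a minimum 48 h, 37 C compound exposure with 20 nM CPT in Tdp1-knockout DT40 cells stably expressing hTDP1, seeded 400/well; qHTS titration format.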
ASM inhibitor: blocks human secretory acid sphingomyelinase; placental ASM, HMU-PC fluorogenic substrate, 60 min; Potency, µM (series often up to 57.5 µM), inactives show at the highest dose activity change, negative = inhibition, usual class: inhibitors; P17405; 340,000 tested, 0.006% active; AID 504937; further: potency means the concentration at half of the fitted maximal effect
Target sequence (P17405 47-631 limits assumed): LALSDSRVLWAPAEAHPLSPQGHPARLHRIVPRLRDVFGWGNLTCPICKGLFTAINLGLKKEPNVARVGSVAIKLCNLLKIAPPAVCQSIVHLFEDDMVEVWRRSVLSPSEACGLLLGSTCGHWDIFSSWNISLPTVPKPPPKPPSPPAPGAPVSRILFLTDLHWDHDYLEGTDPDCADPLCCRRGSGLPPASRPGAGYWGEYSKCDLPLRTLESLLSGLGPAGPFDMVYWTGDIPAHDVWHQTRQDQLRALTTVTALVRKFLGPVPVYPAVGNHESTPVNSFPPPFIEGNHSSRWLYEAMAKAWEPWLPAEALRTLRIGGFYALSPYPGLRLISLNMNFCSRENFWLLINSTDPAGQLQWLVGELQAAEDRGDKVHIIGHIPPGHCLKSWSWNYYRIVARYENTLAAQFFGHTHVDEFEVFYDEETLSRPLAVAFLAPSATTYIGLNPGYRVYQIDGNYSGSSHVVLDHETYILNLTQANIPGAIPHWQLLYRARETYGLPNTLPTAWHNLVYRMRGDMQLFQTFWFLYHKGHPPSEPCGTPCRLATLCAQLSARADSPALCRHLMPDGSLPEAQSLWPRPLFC
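Steps: dispense placental human ASM, pin compound, wait 10 min at room temperature, add HMU-PC0 substrate at 9 uM final, incubate 60 min at 37 °C, add stop solution raising pH to 10, read fluorescence.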
HepG2 tox: counter-screen for TGF-b inhibitors: cytotoxicity in HepG2 cells | Potency, µM (top dose mostly 46.1 µM), for inactives: at the top dose activity change, negative = cytotoxicity, actives largely listed as cytotoxic | 410,000 tested, 0.76% active | HepG2 CAGA-GFP viability, ATP luminescence, 18 h; further: potency means the concentration at half of the fitted maximal effect
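HepG2 CAGA-GFP cells (1000/well, DMEM with 1% FBS) received compound, then TGF-beta at 500 pg/mL final, and were incubated 18 hours at 37 degrees C. Viability was read by CellTiter-Glo luminescence. Media-only wells were set as complete cell-killing and DMSO as no toxicity.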
TDP1 cell noCPT: qHTS for Inhibitors of human tyrosyl-DNA phosphodiesterase 1 (TDP1): qHTS in cells in absence of CPT; DT40 Tdp1-/- hTDP1 cells, no CPT, ATP luminescence, 48 h; Potency, µM (titrated, usually from 46.2 µM), for inactives: at the top dose activity change, negative = growth inhibition, most hits filed as inhibitors; 420,000 tested, 15% active; further: potency means the concentration at half of the fitted maximal effect; on the % scale 0 is the no-effect control and ±100 the full control effect; nearly all actives have a fitted effect of over 55% in size
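Compound effects on proliferation are scored in DT40 Tdp1-/-;hTDP1 cells in the absence of CPT. ATP levels (CellTiter-Glo luminescence) are recorded after a ≥48 hr, 37 °C incubation.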
* hit, by the source's call; ! = not active in a repeat. Unless noted, the call rests on the fitted dose curve; in most records, active means well fitted curve in the direction sought with a large enough effect; inconclusive means small, poorly fitted or top-dose-only effect, or another doubt; inactive means no such curve, though single readings can be large; an effect the other way counts as inactive or inconclusive.

C1CCC(C(CC2CCCCN2)C2CCCCC2)CC1 (stereo unspecified) was read as IL-1B inflam inh -86*, TGFb SMAD3 inh inconclusive, TDP1 cell CPT 10µM*, ASM inhibitor -12%, HepG2 tox 14µM*! and TDP1 cell noCPT 12µM*.
`CN1C(=O)/C(=C/c2ccccc2F)Sc2ccc(C(=O)NCC3CCCO3)cc21` (stereo unspecified) gave IL-1B inflam inh inconclusive, TGFb SMAD3 inh -19%, TDP1 cell CPT 23µM*, ASM inhibitor 19%, HepG2 tox -26% and TDP1 cell noCPT inconclusive.
O=C(Cc1ccc(Cl)c(Cl)c1)Nc1ccccc1N1CCOCC1 was read as IL-1B inflam inh 19, TGFb SMAD3 inh -17%, TDP1 cell CPT 23µM*, ASM inhibitor -4%, HepG2 tox 13% and TDP1 cell noCPT inconclusive.
Screening FC(F)Oc1ccc(-c2c[n+]3c(n2-c2ccccc2)CCCCC3)cc1 returned IL-1B inflam inh inconclusive, TGFb SMAD3 inh 48%, TDP1 cell CPT 2.1µM*, ASM inhibitor -1%, HepG2 tox 86% and TDP1 cell noCPT 1.5µM*.
For COc1cccc(NC(=O)CCCn2c(=O)c3cccn3c3cccnc32)c1 the results were TGFb SMAD3 inh -13%, TDP1 cell CPT inconclusive, HepG2 tox -9% and TDP1 cell noCPT 21µM*.
`Cc1ccc(S(=O)(=O)N2CCOC2CNC(=O)C(=O)NCc2ccco2)cc1` (stereo unspecified) gave IL-1B inflam inh -2, TGFb SMAD3 inh 3%, TDP1 cell CPT 3%, ASM inhibitor 1%, HepG2 tox -2% and TDP1 cell noCPT -7%.
Screening COC(=O)[C@@H](NS(=O)(=O)c1ccc(F)cc1Br)C(C)C returned IL-1B inflam inh 41, TGFb SMAD3 inh -1%, TDP1 cell CPT -13%, HepG2 tox 16% and TDP1 cell noCPT -10%.
`COc1ccc(CCNCc2ccc(-c3ccccc3)cc2)cc1OC` gave IL-1B inflam inh -90*, TGFb SMAD3 inh inconclusive, TDP1 cell CPT inconclusive, ASM inhibitor -3%, HepG2 tox -57% and TDP1 cell noCPT 23µM*.
For COC(=O)c1ccccc1NC(=O)CSc1nc(C)c(Cl)c(C)c1C#N the results were TGFb SMAD3 inh -7%, TDP1 cell CPT -18%, HepG2 tox -20% and TDP1 cell noCPT -25%.
For Cc1c([N+](=O)[O-])c([N+](=O)[O-])nn1CC(=O)NCCc1ccccc1 the results were IL-1B inflam inh -90*, TGFb SMAD3 inh -21%, TDP1 cell CPT -3%, ASM inhibitor 4%, HepG2 tox -19% and TDP1 cell noCPT 7%.
Screening Cc1cccc(-c2ocnc2C(=O)Nc2ncc(C)s2)c1 returned IL-1B inflam inh 27, TGFb SMAD3 inh -1%, TDP1 cell CPT -15%, HepG2 tox -27% and TDP1 cell noCPT -20%.
`Cc1ccc(S(=O)(=O)N(C)CCCC(=O)Nc2ccncc2)cc1` gave IL-1B inflam inh 36, TGFb SMAD3 inh -21%, TDP1 cell CPT 10µM*, ASM inhibitor -6%, HepG2 tox -18% and TDP1 cell noCPT 13µM*.
Screening CCc1ccc(NC(=O)Cn2c(=O)n(-c3cc(OC)c(OC)c(OC)c3)c(=O)c3ccccc32)cc1 returned TGFb SMAD3 inh 0%, TDP1 cell CPT 4%, HepG2 tox 6% and TDP1 cell noCPT 9%.
Screening COc1ccc2[nH]c3c(=O)n(CCCC(=O)NC4CCC(C)CC4)c(=S)[nH]c3c2c1 (stereo unspecified) returned IL-1B inflam inh 1, TGFb SMAD3 inh -12%, TDP1 cell CPT 12%, ASM inhibitor -1%, HepG2 tox -16% and TDP1 cell noCPT 1%.
Screening CCOC(=O)c1c(O)c2ccccc2n(CC)c1=O returned IL-1B inflam inh -5, TGFb SMAD3 inh 4%, TDP1 cell CPT -8%, ASM inhibitor 90%, HepG2 tox -13% and TDP1 cell noCPT 4%.
Cc1cc(C)cc(OCC(=O)OCC(=O)N(C)CC(=O)Nc2ccc(F)cc2)c1 was read as IL-1B inflam inh 6, TGFb SMAD3 inh 11%, TDP1 cell CPT 12%, ASM inhibitor -1%, HepG2 tox 9% and TDP1 cell noCPT 6%.
For c1ccc(-c2cccc(N3CC[C@@]4(CCCNC4)C3)c2)cc1 the results were TDP1 cell CPT 8.2µM* and TDP1 cell noCPT 6.5µM*.
`CCc1nnc(SCC(=O)N(C)c2ccccc2)c2cc3sccc3n12` gave TGFb SMAD3 inh inconclusive, TDP1 cell CPT inconclusive, HepG2 tox -28% and TDP1 cell noCPT inconclusive.
For CC(Oc1ccc(Br)cc1)c1nc2c3ccccc3nc(=S)n2[nH]1 (stereo unspecified) the results were IL-1B inflam inh 14, TGFb SMAD3 inh inconclusive, TDP1 cell CPT inconclusive, ASM inhibitor -16%, HepG2 tox -6% and TDP1 cell noCPT 15µM*.
Screening CC/C=C/C(=O)N1CC2(CC(c3cccc(NC(=O)CC(c4ccccc4)c4ccccc4)c3)=NO2)C[C@@H]1C(N)=O (stereo partly specified) returned IL-1B inflam inh inconclusive, TGFb SMAD3 inh inconclusive, TDP1 cell CPT -86%, ASM inhibitor -7%, HepG2 tox 0% and TDP1 cell noCPT 16µM*.
`Cc1nc(C(=O)N2CCCC(C(=O)c3cccc(OC(C)C)c3)C2)cs1` (stereo unspecified) gave IL-1B inflam inh 14, TGFb SMAD3 inh inconclusive, TDP1 cell CPT 10µM*, ASM inhibitor 0%, HepG2 tox -24% and TDP1 cell noCPT 15µM*.
For CCC(C)N1CCC2(CC1)N=c1c(c3c4c5c(C)c(O)c3c(O)c1=NC(=O)C(C)=CC=C[C@H](C)[C@H](O)[C@@H](C)[C@@H](O)[C@@H](C)[C@H](OC(C)=O)[C@H](C)[C@@H](OC)C=CO[C@@](C)(O5)C4=O)N2 (stereo partly specified) the results were IL-1B inflam inh inconclusive, TGFb SMAD3 inh -12%, TDP1 cell CPT 13µM*, ASM inhibitor -9%, HepG2 tox -25% and TDP1 cell noCPT 18µM*.
CN(C)c1ccc(-c2csc(C(O)(c3ccccc3)C(F)(F)F)n2)cc1 (stereo unspecified) was read as IL-1B inflam inh -12, TGFb SMAD3 inh inconclusive, TDP1 cell CPT 10µM*, HepG2 tox 16µM* and TDP1 cell noCPT 7.3µM*.
CCN1C[C@@H]2[C@@H]3C(=O)N(Cc4ccccc4)C(=O)[C@@H]3[C@](CC)(C1=O)N2C(=O)c1ccccc1 was read as IL-1B inflam inh 22, TGFb SMAD3 inh 2%, TDP1 cell CPT 5%, ASM inhibitor 7%, HepG2 tox 2% and TDP1 cell noCPT 0%.
`COc1ccc(/C=C/c2n[nH]c(=O)c(C#N)c2C)cc1` gave IL-1B inflam inh -97*, TGFb SMAD3 inh -2%, TDP1 cell CPT 4%, ASM inhibitor -2%, HepG2 tox -12% and TDP1 cell noCPT inconclusive.
